Measurements taken from PubChem BioAssay (NCATS).
Inconclusive results are not listed. Calls of active or inactive are those of the source. Unless noted, the call rests on the fitted dose curve; in most records, active means well fitted curve in either direction with a large enough effect (not every such curve was filed as active); inconclusive means small, poorly fitted or top-dose-only effect, or another doubt; inactive means flat fitted curve, though single readings scatter.

Legend:
[1] = target: Lysosomal acid glucosylceramidase (Homo sapiens) (UniProt P04062); assay: Glucocerebrosidase-p2 (AID 348; in the data active means potency below about 10 µM; further: potency means the concentration at half of the fitted maximal effect); conditions: purified GBA, blue fluorogenic substrate, 40 min
Chain of Lysosomal acid glucosylceramidase (Homo sapiens) (P04062 whole entry, looked up): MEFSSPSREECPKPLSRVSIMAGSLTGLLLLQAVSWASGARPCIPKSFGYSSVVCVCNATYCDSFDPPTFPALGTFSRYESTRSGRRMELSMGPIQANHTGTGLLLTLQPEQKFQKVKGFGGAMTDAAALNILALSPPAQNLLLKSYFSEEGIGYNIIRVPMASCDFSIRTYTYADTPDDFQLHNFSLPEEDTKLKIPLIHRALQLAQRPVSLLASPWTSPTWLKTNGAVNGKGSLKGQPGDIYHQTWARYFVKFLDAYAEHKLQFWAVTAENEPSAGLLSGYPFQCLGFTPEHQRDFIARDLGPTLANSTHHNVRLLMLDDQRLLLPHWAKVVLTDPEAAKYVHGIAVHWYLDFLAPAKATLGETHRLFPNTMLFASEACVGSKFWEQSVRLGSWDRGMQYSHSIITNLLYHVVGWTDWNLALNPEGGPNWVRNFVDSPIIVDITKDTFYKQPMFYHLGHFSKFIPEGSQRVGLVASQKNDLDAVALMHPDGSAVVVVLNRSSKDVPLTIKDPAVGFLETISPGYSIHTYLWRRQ
How it was run: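 Compounds titrated from 0.6 nM upwards against 0.2 nM enzyme in pH 5.9 citric acid/KH2PO4, taurocholate, tween-20; blue fluorogenic substrate 80 uM, 40 min room temperature, stopped and read Ex 365/Em 440 for AC50.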

[2] = AP1 Signaling Pathway (AID 357); conditions: ME-180 AP-1-bla reporter, EGF-induced, beta-lactamase ratio, 5 h; at 7.69 µM (top of the series) unless noted;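 further: ME-180 reporter cells stimulated with EGF at its EC50 level; on the % scale 0 is the no-effect control and ±100 the full control effect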
How it was run: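 Read-out was the 460nm/530nm emission ratio (excitation 405nm) after CCF4 loading for 2.5 hours at room temperature. Cells carried an AP-1-driven beta-lactamase reporter, were stimulated with EC50 EGF plus compound for 5 hours, and AC50 values came from titrations.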

[3] = NFAT Signaling Pathway (AID 444); conditions: Jurkat NFAT-bla M1, carbachol, beta-lactamase ratio, 5 h; at 7.69 µM (top of the series) unless noted;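 further: carbachol stimulus at about its EC50 of 1 µM final; on the % scale 0 is the no-effect control and ±100 the full control effect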
How it was run: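 Jurkat cells with NFAT-driven β-lactamase reporter and co-expressed M1 receptor, stimulated with carbachol (final 1 uM, ~EC50), compound titration, 5 h at 37 °C. CCF4 loaded 1 h at RT; 460/530 nm ratio gave %activity and AC50.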

[4] = Stat Signaling Pathway (AID 446); conditions: ME-180 SIE beta-lactamase reporter, IL-6 stimulated, 5 h; at 7.69 µM (top of the series) unless noted;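 further: ME-180 cervical cancer cells given 40 pM IL-6 alongside compound; SIE-controlled beta-lactamase reporter measured as 460/530 nm FRET emission ratio; on the % scale 0 is the no-effect control and ±100 the full control effect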
How it was run: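 Screening format detects activators and inhibitors alike: ME-180 SIE-bla cells stimulated at 40 pM IL-6 for 5 hrs with compound, then dual-emission beta-lactamase read at 405 nm excitation.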

[5] = target: Glucocorticoid receptor (Homo sapiens) (UniProt P04150); assay: GR-GFP Redistribution (AID 450;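 active means compounds whose dose series gives a full or clear partial fitted curve of increased nuclear translocation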; further: potency means the concentration at half of the fitted maximal effect); conditions: U2OS GR-GFP nuclear translocation, laser cytometry, 2 h
Chain of Glucocorticoid receptor (Homo sapiens) (P04150 whole entry, looked up, the tested form may be a part): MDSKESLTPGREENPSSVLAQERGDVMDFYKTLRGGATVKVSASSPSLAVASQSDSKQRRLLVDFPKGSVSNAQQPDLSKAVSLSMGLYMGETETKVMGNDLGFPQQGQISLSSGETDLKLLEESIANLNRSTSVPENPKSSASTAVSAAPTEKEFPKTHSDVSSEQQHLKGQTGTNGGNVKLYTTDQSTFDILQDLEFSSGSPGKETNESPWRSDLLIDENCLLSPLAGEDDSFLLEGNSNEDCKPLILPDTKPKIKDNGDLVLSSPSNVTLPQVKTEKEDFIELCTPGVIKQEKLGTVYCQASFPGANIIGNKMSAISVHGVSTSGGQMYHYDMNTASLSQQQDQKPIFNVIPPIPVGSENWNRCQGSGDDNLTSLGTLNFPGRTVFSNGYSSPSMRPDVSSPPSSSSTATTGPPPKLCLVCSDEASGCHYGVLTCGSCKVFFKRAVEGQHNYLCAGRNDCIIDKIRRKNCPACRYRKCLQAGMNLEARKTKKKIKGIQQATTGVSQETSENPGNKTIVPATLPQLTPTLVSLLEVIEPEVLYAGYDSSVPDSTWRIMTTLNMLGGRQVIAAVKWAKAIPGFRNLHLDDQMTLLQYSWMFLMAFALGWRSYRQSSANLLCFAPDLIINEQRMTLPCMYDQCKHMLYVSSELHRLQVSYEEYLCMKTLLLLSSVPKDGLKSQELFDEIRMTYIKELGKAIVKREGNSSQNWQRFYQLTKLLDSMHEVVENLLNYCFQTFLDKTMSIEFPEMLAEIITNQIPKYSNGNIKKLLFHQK

[6] = target: Glucocorticoid receptor (Homo sapiens) (UniProt P04150); assay: GR-EFC Redistribution (AID 451; calls by dose curve; further: potency means the concentration at half of the fitted maximal effect); conditions: CHO-K1 GR-EFC translocation, beta-gal luminescence, 2 h
How it was run: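 CHO-K1 cells expressing nuclear EA and GR-ED fragments of b-gal; compounds titrated up to 46 uM final, 2 h at 37 C. GR nuclear translocation read as complemented b-gal luminescence after 1 h RT detection.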

[7] = target: Mitogen-activated protein kinase 10 (Mus musculus) (UniProt Q61831); assay: JNK3 AlphaScreen Assay (AID 530); conditions: JNK3 lysate, c-Jun phosphorylation; series mostly up to 11.4 µM;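 further: kinase came from lysate of stimulated human HepG2 cells; signal reports phosphorylation of biotinylated GST-cJun 1-79 at Ser73 with 10 µM ATP; on the % scale 0 is the no-effect control and ±100 the full control effect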
How it was run: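 Pre-activated (IL-1β/TNFα) JNK3 in HepG2 lysates phosphorylates biotin-GST-cJun(1-79), 10 uM ATP; anti-phospho-cJun(Ser73) AlphaScreen read at room temperature, pH 7.6 Tris buffer. Compounds pre-incubated 15 min as titrations.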

[8] = target: 3',5'-cyclic-AMP phosphodiesterase 4B (Homo sapiens) (UniProt Q07343); assay: qHTS Assay for Inhibitors of PDE-IV (AID 607; active means well fitted activation curve with a large enough effect in the main read-out, with a control signal flat, not every such curve was filed as active; further: % of control where 0% means no effect); conditions: HEK293 ACTOne CNG channel cells, membrane potential fluorescence; series mostly up to 22.9 µM
Chain of 3',5'-cyclic-AMP phosphodiesterase 4B (Homo sapiens) (Q07343 whole entry, looked up): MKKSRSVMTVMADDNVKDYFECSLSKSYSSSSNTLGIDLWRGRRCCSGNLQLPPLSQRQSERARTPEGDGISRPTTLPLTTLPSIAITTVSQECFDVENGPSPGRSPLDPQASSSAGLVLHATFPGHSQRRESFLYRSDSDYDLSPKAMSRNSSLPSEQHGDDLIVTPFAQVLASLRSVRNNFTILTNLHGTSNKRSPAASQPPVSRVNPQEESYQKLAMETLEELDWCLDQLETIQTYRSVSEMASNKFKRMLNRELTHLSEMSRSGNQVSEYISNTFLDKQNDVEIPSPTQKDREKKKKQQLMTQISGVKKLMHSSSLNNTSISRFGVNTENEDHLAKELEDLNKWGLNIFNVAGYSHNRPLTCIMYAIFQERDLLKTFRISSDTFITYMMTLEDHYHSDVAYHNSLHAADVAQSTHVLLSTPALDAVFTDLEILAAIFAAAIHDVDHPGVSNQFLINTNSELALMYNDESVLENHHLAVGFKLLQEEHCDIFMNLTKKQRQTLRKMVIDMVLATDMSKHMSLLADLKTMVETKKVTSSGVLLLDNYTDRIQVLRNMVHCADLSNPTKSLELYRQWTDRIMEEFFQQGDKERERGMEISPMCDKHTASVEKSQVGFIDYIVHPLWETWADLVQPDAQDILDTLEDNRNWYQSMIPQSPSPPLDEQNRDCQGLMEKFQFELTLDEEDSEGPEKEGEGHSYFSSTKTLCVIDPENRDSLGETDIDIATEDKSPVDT
How it was run: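 The readout is membrane depolarisation from a cAMP-sensing CNG channel, detected with a potential dye at ex 535/em 590. Cells were HEK293-derived (endogenous PDE-IV) at 1000 cells/well, titrated up to 22.9 uM final.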

CC(C)(CCC(C)(C)c1ccccc1)c1ccccc1
inactive: Potency [1] > 11.4 µM | activity change, negative = inhibition [2] -0.999% | activity change, negative = inhibition [3] 5.11% | activity, negative = inhibition [4] -2.84% | Potency [5] > 46 µM | Potency [6] > 9.22 µM | Potency [7] | Potency [8]

O=C(O)CSCc1cccc2ccccc12
inactive: Potency [1] > 11.4 µM | activity change, negative = inhibition [2] -0.864% | activity change, negative = inhibition [3] 16.3% | activity, negative = inhibition [4] 2.65% | Potency [5] > 46 µM | Potency [6] > 9.22 µM | Potency [7] | Potency [8]

O=C(CSC1=NCCN1)c1ccccc1
inactive: Potency [1] > 11.4 µM | activity change, negative = inhibition [2] -0.79% | activity change, negative = inhibition [3] -8.06% | activity, negative = inhibition [4] -8.19% | Potency [5] > 46 µM | Potency [6] > 9.22 µM | Potency [7] | Potency [8]

S=c1[nH]nc(SCc2ccccc2Cl)c2[nH]cnc12
inactive: Potency [1] > 11.4 µM | activity change, negative = inhibition [2] -6.3% | activity change, negative = inhibition [3] 0.186% | activity, negative = inhibition [4] -8.85% | Potency [5] > 46 µM | Potency [6] > 9.22 µM | Potency [7] | Potency [8]

CC(NC(=O)c1ccccc1)(C(=O)O)C(=O)O
inactive: Potency [1] > 11.4 µM | activity change, negative = inhibition [2] 2.23% | activity change, negative = inhibition [3] -6.87% | activity, negative = inhibition [4] 14.4% | Potency [5] > 46 µM | Potency [6] > 9.22 µM | Potency [7] | Potency [8]

O=C(O)CNC(=O)[C@H]1NC(C(F)(F)F)(C(F)(F)F)OC1(C(F)(F)F)C(F)(F)F
inactive: Potency [1] > 11.4 µM | activity change, negative = inhibition [2] -4.91% | activity change, negative = inhibition [3] 10.9% | activity, negative = inhibition [4] -14.7% | Potency [5] > 46 µM | Potency [6] > 9.22 µM | Potency [7] | Potency [8]

Oc1c(CN2CCOCC2)ccc(CN2CCOCC2)c1O
inactive: Potency [1] > 11.4 µM | activity change, negative = inhibition [2] -1.19% | activity change, negative = inhibition [3] 13% | activity, negative = inhibition [4] -3.77% | Potency [5] > 46 µM | Potency [6] > 9.22 µM | Potency [7] | Potency [8]

CC(=O)Nc1ccc(-c2cc(C(=O)O)c3cc4ccccc4cc3n2)cc1
inactive: Potency [1] > 11.4 µM | activity change, negative = inhibition [2] 7.67% | activity change, negative = inhibition [3] 5.02% | activity, negative = inhibition [4] -2.25% | Potency [5] > 46 µM | Potency [6] > 9.22 µM | Potency [7] | Potency [8]

Cc1cc2ncn(CC(=O)O)c2cc1C
inactive: Potency [1] > 11.4 µM | activity change, negative = inhibition [2] -4.54% | activity change, negative = inhibition [3] 1.45% | activity, negative = inhibition [4] 8.76% | Potency [5] > 46 µM | Potency [6] > 9.22 µM | Potency [7] | Potency [8]

C[N@@+]1(CC[N@@+]2(C)CCC[C@H]2c2cccnc2)CCC[C@@H]1c1cccnc1
inactive: Potency [1] > 11.4 µM | activity change, negative = inhibition [2] 28.9% | activity change, negative = inhibition [3] -16.4% | activity, negative = inhibition [4] -5.44% | Potency [5] > 46 µM | Potency [6] > 9.22 µM | Potency [7] | Potency [8]

Nc1nc(N)c(N=Nc2ccc(C(=O)O)c(O)c2)c(N)n1
inactive: Potency [1] > 11.4 µM | activity change, negative = inhibition [2] 2.15% | activity change, negative = inhibition [3] 15.4% | activity, negative = inhibition [4] -2.93% | Potency [5] > 46 µM | Potency [6] > 9.22 µM | Potency [7] | Potency [8]

CSc1ccc(NC(=O)[C@H]2CCCC[C@@H]2C(=O)O)cc1
inactive: Potency [1] > 11.4 µM | activity change, negative = inhibition [2] 2.18% | activity change, negative = inhibition [3] 4.17% | activity, negative = inhibition [4] 3.36% | Potency [5] > 46 µM | Potency [6] > 9.22 µM | Potency [7] | Potency [8]

C[N+](C)(N)Cc1nc(-c2ccc(Cl)cc2)no1
inactive: Potency [1] > 11.4 µM | activity change, negative = inhibition [2] 3.76% | activity change, negative = inhibition [3] -6.01% | activity, negative = inhibition [4] 4.26% | Potency [5] > 46 µM | Potency [6] > 9.22 µM | Potency [7] | Potency [8]

COc1cc2c(cc1O)[C@@H](c1cc(O)c(O)c(OC)c1)[C@@](O)(C(=O)O)[C@@H](CO)[C@@H]2O
inactive: Potency [1] > 11.4 µM | activity change, negative = inhibition [2] 0.0448% | activity change, negative = inhibition [3] -5.96% | activity, negative = inhibition [4] 4.61% | Potency [5] > 46 µM | Potency [6] > 9.22 µM | Potency [7] | Potency [8]

O=C(O)/C(Cc1ccnc2ccccc12)=N\O
inactive: Potency [1] > 11.4 µM | activity change, negative = inhibition [2] -9.39% | activity change, negative = inhibition [3] 0.364% | activity, negative = inhibition [4] 4.23% | Potency [5] > 46 µM | Potency [6] > 9.22 µM | Potency [7] | Potency [8]
